Source: PubChem (National Center for Advancing Translational Sciences (NCATS))
This is a sample that favours compounds with a hit; in the whole collection about 15% have one here.
HCV inh: qHTS Assay for Inhibitors of Hepatitis C Virus (HCV); 340,000 compounds, 3.4% hits; Potency, µM (doses to about 41.8 µM), inactives show top-dose activity change, negative = inhibition, most hits filed as inhibitors; AID 651820, 2012; Huh7.5.1 HCVcc-Cre infection, luciferase reporter, 44 h; note: potency is the fitted concentration of half-maximal effect; % is set by controls: 0 for no effect and ±100 for the full control effect
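Whole-lifecycle infectious HCVcc-Cre system; cells 1,000/well, compound then virus (~0.5 moi) added 4 h after plating, 44 h culture. Luciferase read 15 sec following 15 min substrate incubation, room temp.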
HCMV inh: qHTS Assay for inhibitors of the human cytomegalovirus (HCMV) | HFF cells, HCMV-luciferase reporter, 72 h; hits give low values | activity change, negative = inhibition, % at 57.5 µM | 410,000 compounds, 4.5% hits; in the data active = activity change below about -60%; inconclusive = no clear call, values can overlap the other calls; inactive = above about -39%; note: % is set by controls: 0 for no effect and ±100 for the full control effect
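Two compound doses tested in HFFs infected with HCMV-luciferase, MOI 1 PFU/cell, 72 h at 37C. Lysate luminescence read with OneGlo; data normalized against buffer-only and 10uM Salinomycin inhibitor controls.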
Pf growth 96h: Primary qHTS for delayed death inhibitors of the malarial parasite plastid, 96 hour incubation | P. falciparum luciferase reporter growth, 96 h | Potency, µM (top dose mostly 28.7 µM), for inactives: at the highest dose activity change, negative = inhibition, most hits filed as inhibitors | 320,000 compounds, 6.9% hits; note: potency is the fitted concentration of half-maximal effect; % is set by controls: 0 for no effect and ±100 for the full control effect
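Plates of compound plus infected erythrocytes (2% hematocrit, 0.05% parasitemia final) incubate 96 hours, 37 C, 5% CO2. Detection reagent added; reduced luminescence from the parasites' luciferase reporter flags inhibition.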
Sm TGR block: qHTS Assay for the Inhibitors of Schistosoma Mansoni Peroxiredoxins; purified TGR, DTNB reduction, TNB absorbance 405 nm; Potency, µM (doses to about 114 µM), inactives show at the top dose activity change, negative = inhibition, usual class: inhibitors; 360,000 compounds, 3% hits; note: potency is the fitted concentration of half-maximal effect; % is set by controls: 0 for no effect and ±100 for the full control effect; nearly all actives have a fitted effect of over 60% in size
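Kinetic colorimetric format: TGR-catalysed, NADPH-driven DTNB reduction monitored via TNB absorbance. Enzyme dispensed at 20 nM; compound exposure 15 min at room temperature before reaction start.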
SARS PLpro yeast: qHTS of Yeast-based Assay for SARS-CoV PLP. S. cerevisiae expressing SARS-CoV PLpro, growth rescue. Potency, µM (series often up to 32.9 µM), without a hit: top-dose activity, positive = growth rescue, hits mostly activators. 330,000 compounds, 0.19% hits; calls by dose curve; note: potency is the fitted concentration of half-maximal effect; 0% is about no effect; nearly all actives have a fitted effect of over 55% in size
Pf growth 48h: Primary qHTS for delayed death inhibitors of the malarial parasite plastid, 48 hour incubation. P. falciparum luciferase growth in erythrocytes, 48 h. Potency, µM (highest dose often 28.7 µM), for the others: at the highest dose activity change, negative = inhibition, actives largely listed as inhibitors. 310,000 compounds, 5.9% hits; note: potency is the fitted concentration of half-maximal effect; % is set by controls: 0 for no effect and ±100 for the full control effect
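Read-out is firefly luciferase luminescence from an integrated reporter in P. falciparum, so falling signal marks reduced parasite growth. Infected erythrocytes were at 2% hematocrit and 0.1% parasitemia (final) in Albumax-supplemented RPMI 1640.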
The depositor's hits bear a star; i = inactive; ? = inconclusive; nt = no result shown; ! = not confirmed by another sample; [ ] = remark or other dose. Unless noted, calls come from the whole dose curve; as a rule, active = well fitted curve in the direction sought with a large enough effect; inconclusive = small, poorly fitted or top-dose-only effect, or another doubt; inactive = no such curve, though single readings can be large; an effect the other way counts as inactive or inconclusive.

SMILES	HCV inh	HCMV inh	Pf growth 96h	Sm TGR block	SARS PLpro yeast	Pf growth 48h
CC1=C(C(N)=O)C(c2ccc(C(C)C)cc2)n2nc(SCc3ccccc3F)nc2N1 (centres undefined)	nt	-26	nt	-1%	nt	nt
CCC(=O)Nc1cccc(-c2cn3ccccc3n2)c1	-24%	27	12µM*	-7%	7%	146%
Cn1cnnc1Sc1nc([N+](=O)[O-])nn1C	2%	-6	49%	17%	0%	11%
O=C(COc1cccc(F)c1)Nc1nc(-c2cccnc2)cs1	-10%	-7	?	-3%	-2%	?
Cc1nnc(SCC2=C(C(=O)O)N3C(=O)C(NC(=O)C(C)n4nc(C(F)(F)F)cc4C)C3SC2)s1 (centres undefined)	7%	-29	-1%	7.1µM*	-1%	-6%
COc1cc(C(=O)Nc2ccc(NC(=O)c3ccccc3)nc2)cc(OC)c1OC	?	2	29%	-12%	-4%	5.2µM*
COc1ccc(NC(=O)c2sc3nc4c(cc3c2N)CN(Cc2ccccc2)CC4)cc1	nt	3	nt	2%	nt	nt
Cc1c2c(n3c(nc4ccccc43)c1C#N)N(CCN(C)C)CC2	11µM*	35	74%	0%	0%	2.1µM*
CCN(CC)S(=O)(=O)c1cc(C(=O)Nc2cc(Cl)ccc2N2CCN(C)CC2)ccc1Cl	6%	7	2.6µM*	3%	-2%	nt
Cc1ccccc1-n1nc(CSc2nc3ccccc3[nH]2)c(-c2ccccc2)c1N	?	-87*	?	-2%	-7%	-4%
CN(C)S(=O)(=O)c1cccc(-c2cn3cc(Cl)ccc3n2)c1	?	nt	-28%	2%	-2%	nt
COc1ccc(NC(=O)COC(=O)C2CCN(S(=O)(=O)c3ccccc3)CC2)cc1Cl	4%	-4	11%	-20%	-1%	9%
Cc1ccc(-c2cc(C(F)F)n3ncc(C(=O)Nc4ccc(S(=O)(=O)Nc5ccccc5C)cc4)c3n2)cc1	?	20	15µM*	0%	0%	1.9µM*
CCN1C/C(=C\c2cccc([N+](=O)[O-])c2)C(=O)/C(=C/c2cccc([N+](=O)[O-])c2)C1	2.5µM*	-100*	42%	-22%	-27%	2.9µM*
CCN(C(=O)CCc1nc(-c2ccc(C)cc2)no1)c1cccc(C(F)(F)F)c1	nt	9	nt	-7%	nt	nt
COc1ccc(/C=N/NC(=O)c2nnn(-c3nonc3N)c2CN(C)c2ccccc2)cc1	?	?	0%	-15%	-5%	11%
O=C(CSc1nc2c(c(C(F)(F)F)n1)CCc1ccccc1-2)NCc1ccccc1	-5%	-19	21%	4%	?	-11%
C=CCOc1cccn2c(N(C)C(=O)c3ccc(OC)cc3)c(CC)nc12	nt	-20	nt	nt	nt	nt
CCn1c(SCC(=O)N2CCCc3ccccc32)nnc1-c1ccco1	13%	?	-6%	?	-10%	?
Cc1ccccc1-c1nc(CS(=O)CC(=O)NC2CCCC2)c(C)o1 (centres undefined)	3%	-15	-13%	0%	6%	2%
CCCOc1ccc(CNC(=S)Nc2ccccc2)cc1Cl	16µM*	-3	-1%	1%	-2%	nt
CN(Cc1ccccc1)Cc1nc2c([nH]1)c(=O)[nH]c(=O)n2C	9%	28	10µM*	2%	1%	22%
Cc1cc(C)cc(-n2ncc3c2CCCC3NC(=O)c2cc(C)oc2C)c1 (centres undefined)	?	?	36%	?	-38%	-15%
Nn1c(SCC(=O)Nc2ccc(OC(F)F)cc2)nnc(Cc2ccccc2)c1=O	-2%	-14	2%	6%	-6%	?
O=C(COC(=O)c1ccc(S(=O)(=O)N2CCCCC2)cc1)Nc1ccccc1Cl	-4%	-21	36%	0%	-9%	26%
SMILES	HCV inh	HCMV inh	Pf growth 96h	Sm TGR block	SARS PLpro yeast	Pf growth 48h
CC(=O)Nc1ccc(N(C(=O)c2cnccn2)C(C(=O)NC2CCCCC2)c2ccc(O)cc2)cc1 (centres undefined)	19%	17	-6%	16µM*	0%	7%
Cc1ccsc1/C=N/Nc1nc2ccccc2[nH]1	-27%	39	?	-11%	1%	?
O=C1C=C[C@]23OCC[C@@]2(c2ccccc2)CCCC3=C1	nt	-4	nt	nt	nt	nt
O=C(N/N=C/c1ccccc1F)c1ccccc1OCc1ccccc1	10µM*	8	10%	-1%	1%	?
CN1CCc2cccc3c2[C@H]1Cc1ccc(O)c(O)c1-3	?	-66*	2.3µM*!	nt	-17%	2.9µM*
COc1ccc(CN2CCc3ccc(NC(=O)CCc4ccccc4OC)cc3C2)c(O)c1	8.9µM*	-72*	-17%	-27%	-1%	2.1µM*
Cc1ccc(N(CC(=O)Nc2ccc(C)cc2C)S(=O)(=O)N2CCCC2)cc1	22%	-11	?	0%	-10%	nt
COc1cccc(CN(C)C(=O)c2ccc3c(=O)n4c(nc3c2)CCC4)c1OC	3%	41	-4%	0%	0%	-5%
O=C(OCCN1C(=O)c2cccc3c(N4CCOCC4)ccc(c23)C1=O)c1cccc(Cl)c1	11µM*	nt	?	0%	16%	?
CCCC/C=C/C(NC(=O)CCc1ccccc1)c1ccccc1 (centres undefined)	-1%[8.37 µM]	-26	8.3µM*	-11%	-36%	?
NC(=O)c1cc2ccncc2c2ccccc12	-13%	-99*	8%	-14%	0%	17%
O=[N+]([O-])c1cc(-c2ccccc2)cc([N+](=O)[O-])c1O	-11%	-87*	nt	nt	nt	nt
Cc1cc(=O)[nH]c(N/N=C/c2ccccc2Cl)n1	13%	66	?	6%	1%	15%
CCOC(=O)c1c(CN2CCOCC2)n(-c2ccccc2)c2cc(Br)c(O)cc12	-7%	?	1.9µM*	-2%	-10%	1.7µM*
Cn1cccc/c1=N\c1cccc[n+]1C	3.5µM*	-74*	?	-6%	0%	?
COc1ccc(NC(=O)CN2CCc3ccccc3C2)cc1OC	3%	51	17%	4%	-4%	?
CC(=O)N1CCN(Cc2ccc(Cl)nc2)CC1	17%	-78*	12%	0%	3%	-3%
CCCn1c2c(c(O)c(C(=O)Nc3ncccc3C)c1=O)CCCC2	11µM*	?	-1%	-6%	-5%	10%
CC(C)(C)c1cnnn1-c1ccc(/C=N/Nc2ccc([N+](=O)[O-])cc2)cc1	?	?	-61%	-1%	?	12µM*
